Measurements published in PubChem BioAssay (NCI).
This is part of a sample that, as a whole, favours compounds with a hit. Of some 83,000 tested, about 20% had one in any assay.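 Method: cells in 96-well plates; compound added at one concentration; 48 h incubation; percent growth measured; values under 10 scored active.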 Active and inactive are the calls of the source.

Assays:
Assay in all cases: NCI-60 one-dose screen, 48 h (100 = growth as untreated, 0 = no growth, -100 = all killed)
Conditions in all cases: 10 µM unless noted
BT-549 breast = tested on: BT-549 breast
MDA-MB-435 melanoma = tested on: MDA-MB-435 melanoma
SW-620 colon = tested on: SW-620 colon
MCF7 breast = tested on: MCF7 breast
HCT-116 colon = tested on: HCT-116 colon
HCC-2998 colon = tested on: HCC-2998 colon
KM12 colon = tested on: KM12 colon

Measured: growth

c1ccc(-c2cn3ccnc3c(-c3ccc4c(c3)ncn4C3CCCCC3)n2)cc1
inactive: BT-549 breast 99.6% | MDA-MB-435 melanoma 99.5% | SW-620 colon 110% | MCF7 breast 84.1% | HCT-116 colon 96.2% | HCC-2998 colon 105% | KM12 colon 94.3%

Nc1n[nH]c2cccc(C#Cc3cccc(NC(=O)c4cc(N5CCOCC5)cc(C(F)(F)F)c4)c3)c12
inactive: BT-549 breast 63.4% | MDA-MB-435 melanoma 45.8% | SW-620 colon 46.6% | MCF7 breast 46.6% | HCT-116 colon 19.4% | HCC-2998 colon 31.3% | KM12 colon 54.5%

CC(=O)Nc1c(C(=O)Nc2ccccc2)sc2nc3c(cc12)C(OC(C)=O)CCC3 (stereo not drawn)
inactive: BT-549 breast 83.6% | MDA-MB-435 melanoma 35.3% | SW-620 colon 97.4% | MCF7 breast 97.6% | HCT-116 colon 104% | HCC-2998 colon 68.7% | KM12 colon 80.2%

Cc1nc2sc(C(=O)Nc3cccc4ccccc34)c(N)c2cc1C(C)O (stereo not drawn)
active: MDA-MB-435 melanoma -33.7% | HCT-116 colon 8.51%
inactive: BT-549 breast 26.2% | SW-620 colon 30.5% | MCF7 breast 17.8% | HCC-2998 colon 15.7% | KM12 colon 18.2%

COC(=O)/C=C1\SC(=Nc2cccc(Cl)c2)N(CCc2c[nH]c3ccccc23)C1=O
inactive: BT-549 breast 44.8% | MDA-MB-435 melanoma 42.7% | SW-620 colon 40.5% | MCF7 breast 20.1% | HCT-116 colon 38.2% | HCC-2998 colon 52.9% | KM12 colon 24.3%

Cc1ccn2c3c(c(C(=O)O)c2c1)C(=O)c1ccccc1C3=O
inactive: BT-549 breast 58.9% | SW-620 colon 74.1% | MCF7 breast 61.1% | HCT-116 colon 82.3% | HCC-2998 colon 62% | KM12 colon 66.7%
active: MDA-MB-435 melanoma -78.2%

N#Cc1ccc(Oc2ccc3ccc(=O)oc3c2)cc1
inactive: BT-549 breast 110% | MDA-MB-435 melanoma 120% | SW-620 colon 96.5% | MCF7 breast 97.3% | HCT-116 colon 91.5% | HCC-2998 colon 104% | KM12 colon 96.2%

C=CCn1c(SCC(=O)Nc2ccc(C(=O)/C=C/c3cc(OC)c(OC)c(OC)c3)cc2)nnc1-c1ccccc1
inactive: BT-549 breast 95.5% | MDA-MB-435 melanoma 50% | SW-620 colon 73.2% | MCF7 breast 13.6% | HCT-116 colon 15.8% | HCC-2998 colon 108% | KM12 colon 54.4%

Cn1cc(-c2ccc3c(c2)ncn3-c2ccc(CC(=O)Nc3cc(C(C)(C)C)on3)cc2)cn1
inactive: BT-549 breast 31.5% | MDA-MB-435 melanoma 34.8% | SW-620 colon 33.7% | MCF7 breast 26.9% | HCT-116 colon 16.6% | HCC-2998 colon 76.3% | KM12 colon 16.3%

C=C1C(=O)O[C@H]2[C@H]1CC/C(COC(=O)CCCCC(=O)OC/C1=C/CC[C@@]3(C)O[C@H]3[C@H]3OC(=O)C(=C)[C@@H]3CC1)=C\CC[C@@]1(C)O[C@@H]21
active: HCT-116 colon 3.28%
inactive: BT-549 breast 61.1% | MDA-MB-435 melanoma 56.2% | SW-620 colon 25.1% | MCF7 breast 21.3% | HCC-2998 colon 100% | KM12 colon 90.6%

Cc1ccc(CS/C(=C\c2ccc([N+](=O)[O-])cc2)C(=O)c2ccc(F)cc2)cc1
active: SW-620 colon -11.5% | MCF7 breast -4.97% | HCT-116 colon -53.1%
inactive: BT-549 breast 75.8% | MDA-MB-435 melanoma 33.5% | HCC-2998 colon 83.7% | KM12 colon 13.2%

O=CN1N=C(c2ccc3c(c2)OCO3)CC1c1cccc(Nc2ccnc3cc(C(F)(F)F)ccc23)c1 (stereo not drawn)
inactive: BT-549 breast 75% | MDA-MB-435 melanoma 40.6% | SW-620 colon 95.1% | MCF7 breast 68.2% | HCT-116 colon 74.5% | HCC-2998 colon 93.6% | KM12 colon 66.6%

N#Cc1ccc(N2Cc3cc(Cl)ccc3OC3=C2C(=O)N(Cc2ccc(F)cc2)C3=O)cc1
inactive: HCC-2998 colon 42.2% | KM12 colon 52.6%
active: BT-549 breast -63.3% | MDA-MB-435 melanoma -48.8% | SW-620 colon -81% | MCF7 breast -19.5% | HCT-116 colon -90.4%

CCCCC(=O)Nc1c(C(=O)Nc2ccccc2)sc2nc3c(cc12)C(OC(=O)CCCC)CCC3 (stereo not drawn)
inactive: BT-549 breast 85.4% | MDA-MB-435 melanoma 108% | SW-620 colon 50.1% | MCF7 breast 82.9% | HCT-116 colon 101% | HCC-2998 colon 101% | KM12 colon 99.9%

COCCc1n(Cc2ccc3ccccc3c2)c2ccccc2[n+]1Cc1ccc2ccccc2c1
active: BT-549 breast -48.5% | MDA-MB-435 melanoma -87.5% | SW-620 colon -73.7% | MCF7 breast -68.1% | HCT-116 colon -81.2% | HCC-2998 colon -78.1% | KM12 colon -86.2%

COc1cc(NCC(=O)Nc2cc(Nc3ccc(C)cc3)ncn2)c(Cl)c(OC)c1Cl
inactive: BT-549 breast 101% | MDA-MB-435 melanoma 102% | SW-620 colon 103% | MCF7 breast 78.6% | HCT-116 colon 88.4% | HCC-2998 colon 92.6% | KM12 colon 87.5%

COc1ccc(-n2nc(C(=O)NCC(=O)O)nc2-c2ccccc2)cc1
inactive: BT-549 breast 94.2% | MDA-MB-435 melanoma 111% | SW-620 colon 112% | MCF7 breast 98.2% | HCT-116 colon 101% | HCC-2998 colon 118% | KM12 colon 108%

S=C(Nc1ccccc1)c1ccccn1
inactive: BT-549 breast 90.5% | MDA-MB-435 melanoma 103% | SW-620 colon 89.6% | MCF7 breast 77.5% | HCT-116 colon 92.5% | HCC-2998 colon 98.7% | KM12 colon 99.8%

COc1cccc2c1-c1ccccc1C2=O
inactive: SW-620 colon 26.7% | MCF7 breast 24% | HCT-116 colon 12.9% | HCC-2998 colon 30.8% | KM12 colon 36%
active: BT-549 breast -0.0616% | MDA-MB-435 melanoma -48.2%

C=CCn1c(SCC(=O)Nc2ccc(C(=O)/C=C/c3ccc(Cl)cc3)cc2)nnc1-c1cc(OC)c(OC)c(OC)c1
active: HCT-116 colon 6.42%
inactive: BT-549 breast 94% | MDA-MB-435 melanoma 93.2% | SW-620 colon 98.2% | MCF7 breast 41% | HCC-2998 colon 106% | KM12 colon 93.3%

CN1C(=O)c2cc(Cl)nc3c(NC(=O)c4cccc(Cl)c4)c(Cl)c(NC(=O)c4cccc(Cl)c4)c1c23
active: BT-549 breast -8.59% | MDA-MB-435 melanoma 3.49% | SW-620 colon -58.3% | HCT-116 colon -56.2% | HCC-2998 colon 9.23%
inactive: MCF7 breast 18.1% | KM12 colon 64.3%

O=C1CCC23OC(C(O)c4ccccc4N12)C1C(Br)=NOC13 (stereo not drawn)
inactive: BT-549 breast 102% | MDA-MB-435 melanoma 96.2% | SW-620 colon 107% | MCF7 breast 96.5% | HCT-116 colon 94.6% | HCC-2998 colon 100% | KM12 colon 103%

COc1cc2c(cc1OC)C(Sc1ccc(Cl)cc1)c1c(nc(N)c(C#N)c1N)O2 (stereo not drawn)
active: BT-549 breast 1.72% | MDA-MB-435 melanoma -43.8% | SW-620 colon -63.1% | MCF7 breast -52.2% | HCT-116 colon -70.6% | HCC-2998 colon -48.1% | KM12 colon -27.8%

CSc1nc(-c2ccco2)c2c(N)[nH]nc2n1
inactive: BT-549 breast 102% | MDA-MB-435 melanoma 115% | SW-620 colon 111% | MCF7 breast 94.2% | HCT-116 colon 84.1% | HCC-2998 colon 111% | KM12 colon 44.1%

Sc1cccc2cccnc12
inactive: BT-549 breast 48.4% | MDA-MB-435 melanoma 44.9% | SW-620 colon 38.7% | MCF7 breast 26.8% | HCT-116 colon 11.5% | HCC-2998 colon 40% | KM12 colon 25.4%

Cc1cc(C)n(-c2nc(-c3cccs3)c(C#N)c(=O)[nH]2)n1
inactive: BT-549 breast 83% | MDA-MB-435 melanoma 95.2% | SW-620 colon 102% | MCF7 breast 89.8% | HCT-116 colon 85.1% | HCC-2998 colon 96.7% | KM12 colon 97.9%

O=[N+]([O-])c1ccc(N=Nc2c(O)c(N=Nc3cc([N+](=O)[O-])cc([N+](=O)[O-])c3O)cc(N=Nc3cc(S(=O)(=O)O)cc4cc(S(=O)(=O)O)cc(O)c34)c2O)cc1
inactive: BT-549 breast 104% | MDA-MB-435 melanoma 107% | SW-620 colon 108% | MCF7 breast 99.6% | HCT-116 colon 80.9% | HCC-2998 colon 104% | KM12 colon 103%

CCOc1ccccc1C(=O)/C=C/c1cc2ccccc2[nH]c1=O
active: BT-549 breast -19.2% | MDA-MB-435 melanoma 5.11% | SW-620 colon 4.2% | MCF7 breast 3.4% | HCT-116 colon -64.7% | HCC-2998 colon -97.6% | KM12 colon -45.3%

Nc1ccc2c(c1)C(=O)C(=O)c1c-2nc2ccccn12
inactive: HCC-2998 colon 19.4% | KM12 colon 20%
active: BT-549 breast -34.6% | MDA-MB-435 melanoma -87.3% | SW-620 colon 4.01% | MCF7 breast -54.7% | HCT-116 colon 1.3%

COC(=O)/C=C/c1cc(OC(C)=O)c2c(c1)C(C(=O)OC)C(c1ccc(OC(C)=O)c(OC(C)=O)c1)O2 (stereo not drawn)
active: BT-549 breast -4.09% | MDA-MB-435 melanoma -26.1% | HCT-116 colon 9.77%
inactive: SW-620 colon 20.5% | MCF7 breast 10% | HCC-2998 colon 25.5% | KM12 colon 16.5%

Nc1cc(N)c(S(=O)(=O)O)cc1N=Nc1cc([N+](=O)[O-])ccc1O
inactive: BT-549 breast 105% | MDA-MB-435 melanoma 112% | SW-620 colon 108% | MCF7 breast 94.7% | HCT-116 colon 94% | HCC-2998 colon 109% | KM12 colon 106%

CCCCCCN1C(=O)CN=C1Nc1ccc2cc3ccc(NC4=NCC(=O)N4CCCCCC)cc3nc2c1
inactive: BT-549 breast 78.1% | MDA-MB-435 melanoma 55.3% | HCT-116 colon 20.1% | HCC-2998 colon 47.2% | KM12 colon 31.1%
active: SW-620 colon -51.6% | MCF7 breast 0.96%

CCC[S@@](=O)c1ccc2nc(NC(=O)OC)[nH]c2c1
inactive: BT-549 breast 79.1% | MDA-MB-435 melanoma 16.6% | SW-620 colon 71% | MCF7 breast 61.9% | HCT-116 colon 79.6% | HCC-2998 colon 90% | KM12 colon 65.6%

NS(=O)(=O)c1ccc(-n2ncc(NC(=O)Nc3ccc(S(=O)(=O)Nc4nccs4)cc3)c2-c2ccccc2)cc1
inactive: BT-549 breast 103% | MDA-MB-435 melanoma 98.1% | SW-620 colon 98.5% | MCF7 breast 92% | HCT-116 colon 93% | HCC-2998 colon 107% | KM12 colon 108%
